Records with an inconclusive call do not appear. Active and inactive are the calls of the source. Unless noted, calls come from the whole dose curve.
Legend:
[1] = Nuclear factor erythroid 2-related factor 2/antioxidant responsive element (Nrf2/ARE) small molecule agonists: qHTS cell viability counter screen in human keratinocytes (AID 1919968; active = well fitted curve in the direction sought with a large enough effect in the repeat runs; an effect the other way counts as inactive or inconclusive; note: nearly all actives have a fitted effect of over 55% in size; note: potency is the fitted concentration of half-maximal effect)
Method in brief: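 KeratinoSens HaCaT cells, 1,500/well, preincubated 5 h, then exposed to compounds in DMSO for 23 h at 37 C/5% CO2. Viability read as CellTiter-Fluor fluorescence after 1 h, in the same wells as the ARE-luciferase read.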

[2] = Nuclear factor erythroid 2-related factor 2/antioxidant responsive element (Nrf2/ARE) small molecule agonists: luciferase reporter gene qHTS assay in human keratinocytes (AID 1919969); note: nearly all actives have a fitted effect of over 35% in size; note: potency is the fitted concentration of half-maximal effect
[3] = target: Gonadotropin-releasing hormone receptor (Homo sapiens) (UniProt P30968); assay: Human gonadotropin-releasing hormone receptor (GnRHR) small molecule agonists, calcium flux assay in GnRHR-HEK293 cells (AID 1920063); note: nearly all actives have a fitted effect of over 35% in size
Gonadotropin-releasing hormone receptor (Homo sapiens), sequence (P30968 whole entry, looked up): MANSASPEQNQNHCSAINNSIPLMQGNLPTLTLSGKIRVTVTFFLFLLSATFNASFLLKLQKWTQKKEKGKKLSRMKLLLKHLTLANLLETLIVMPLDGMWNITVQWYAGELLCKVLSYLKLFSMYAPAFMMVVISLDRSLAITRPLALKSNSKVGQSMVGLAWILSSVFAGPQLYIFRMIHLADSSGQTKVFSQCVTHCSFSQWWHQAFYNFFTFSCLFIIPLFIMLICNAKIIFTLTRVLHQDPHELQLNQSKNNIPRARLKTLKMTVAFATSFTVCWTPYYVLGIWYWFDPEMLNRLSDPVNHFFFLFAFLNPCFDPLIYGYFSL
Method in brief: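 HEK293 cells stably expressing human GnRHR were dye-loaded for 1 h at 37 C. Compound was added in agonist mode and fluorescence (Ex/Em 480/540) recorded kinetically for 3 min. Fifteen concentrations, triplicates.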

[4] = target: KiSS-1 receptor (Homo sapiens) (UniProt Q969F8); assay: Human kisspeptin (KISS1R) small molecule agonists, calcium flux assay in KISS1R-HEK293 cells (AID 1920064; active = well fitted curve in the direction sought with a large enough effect in the repeat runs; an effect the other way counts as inactive or inconclusive)
KiSS-1 receptor (Homo sapiens), sequence (Q969F8 whole entry, looked up): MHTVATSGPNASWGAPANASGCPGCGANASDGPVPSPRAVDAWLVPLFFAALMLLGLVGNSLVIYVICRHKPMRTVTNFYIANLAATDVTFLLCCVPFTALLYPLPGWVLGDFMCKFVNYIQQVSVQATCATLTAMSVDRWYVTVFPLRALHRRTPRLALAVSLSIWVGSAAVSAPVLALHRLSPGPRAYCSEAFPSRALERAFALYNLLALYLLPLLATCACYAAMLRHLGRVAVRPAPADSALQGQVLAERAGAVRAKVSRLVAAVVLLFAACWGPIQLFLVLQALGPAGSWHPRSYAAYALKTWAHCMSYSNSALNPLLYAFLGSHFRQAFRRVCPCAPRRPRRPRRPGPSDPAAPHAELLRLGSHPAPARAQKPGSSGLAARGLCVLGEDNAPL
Method in brief: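 HEK293 cells stably expressing human KISS1R were loaded with calcium dye for 1 h at 37 C, then given compound; fluorescence (Ex/Em 480/540) was read kinetically for 3 min. Fifteen concentrations, triplicate.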

[5] = G protein-coupled receptor (GPCR) small molecule agonists, calcium flux assay: HEK293 wild type cell line counter screen (AID 1920065)
Method in brief: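 Wild-type HEK293 cells plated 18 h, loaded with calcium dye 1 h at 37 C, then compounds added in agonist mode (ATP as positive control). Kinetic fluorescence Ex/Em 480/540 recorded 3 min at 1 sec intervals; 15 concentrations, triplicate.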

[6] = p53 small molecule agonists, cell-based qHTS assay with human liver microsomes (AID 1963577);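 note: p53 response element beta-lactamase reporter cells with liver microsomes plus NADPH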
Method in brief: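 HLM-supplemented p53RE-bla reporter assay: 16 h compound exposure at 37 C, microsomes and NADPH each 0.5 mg/mL final, read by fluorescence intensity.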

[7] = p53 small molecule agonists, cell-based qHTS assay with rat liver microsomes (AID 1963578)
Method in brief: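 Quantitative HTS of the Tox21 10K library: p53RE-bla cells, rat liver microsomes plus NADPH at 0.5 mg/mL final each, 16 h at 37 C, beta-lactamase fluorescence detection.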

[8] = p53 small molecule agonists, cell-based qHTS assay with human liver microsomes: qHTS cell viability counter screen (AID 1963579); note: nearly all actives have a fitted effect of over 45% in size; note: potency is the fitted concentration of half-maximal effect
Method in brief: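 Viability of p53RE-bla cells is measured as CellTiter-Glo luminescence following a 16 h, 37 C incubation with compound, liver microsomes from human donors and NADPH.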

[9] = p53 small molecule agonists, cell-based qHTS assay with rat liver microsomes: qHTS cell viability counter screen (AID 1963580); note: nearly all actives have a fitted effect of over 45% in size; note: potency is the fitted concentration of half-maximal effect
Method in brief: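 HCT-116 p53RE-bla, 4,000 cells/well, 5 h pre-incubation; cpd + rat liver microsomes 0.5 mg/mL + NADPH 0.5 mg/mL (final); 16 h, 37 C; CellTiter-Glo, 30 min RT; luminescence.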

[10] = p53 small molecule agonists, cell-based qHTS assay: qHTS cell viability counter screen (AID 1963581); note: nearly all actives have a fitted effect of over 45% in size; note: potency is the fitted concentration of half-maximal effect
Method in brief: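 p53RE-bla HCT-116 cells, compounds added 5 h after plating and incubated 16 h at 37 C. Cytotoxicity measured in the same wells as intracellular ATP by CellTiter-Glo luminescence after 30 min at room temperature.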

[11] = target: Muscarinic acetylcholine receptor M1 (Homo sapiens) (UniProt P11229); assay: Cholinergic receptor muscarinic 1 (CHRM1) small molecule antagonists, cell-based qHTS assay (AID 1963588); note: nearly all actives have a fitted effect of over 40% in size; note: potency is the fitted concentration of half-maximal effect
Muscarinic acetylcholine receptor M1 (Homo sapiens), sequence (P11229 whole entry, looked up): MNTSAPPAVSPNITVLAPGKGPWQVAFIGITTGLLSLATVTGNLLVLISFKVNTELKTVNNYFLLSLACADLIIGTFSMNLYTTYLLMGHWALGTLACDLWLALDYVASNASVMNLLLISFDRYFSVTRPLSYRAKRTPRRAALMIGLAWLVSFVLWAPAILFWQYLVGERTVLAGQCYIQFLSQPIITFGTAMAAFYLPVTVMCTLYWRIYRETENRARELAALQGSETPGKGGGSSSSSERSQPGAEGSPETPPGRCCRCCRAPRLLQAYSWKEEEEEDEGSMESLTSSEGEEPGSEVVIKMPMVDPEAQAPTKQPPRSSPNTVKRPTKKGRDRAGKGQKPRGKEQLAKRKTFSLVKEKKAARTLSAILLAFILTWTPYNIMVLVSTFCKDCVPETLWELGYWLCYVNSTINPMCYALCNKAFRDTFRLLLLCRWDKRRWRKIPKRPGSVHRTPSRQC
Method in brief: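 CHRM1-CHO calcium-flux assay, antagonist mode. Cells were seeded 18 h, dye-loaded 1 h at 37 C and given compound for 5 min at RT, then acetylcholine was added at 50nM. FDSS fluorescence was read 3 min; 15 concentrations, three runs.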

[12] = target: Muscarinic acetylcholine receptor M1 (Homo sapiens) (UniProt P11229); assay: Cholinergic receptor muscarinic 1 (CHRM1) small molecule agonists, cell-based qHTS assay (AID 1963589); note: nearly all actives have a fitted effect of over 35% in size
Method in brief: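 CHO cells stably expressing human CHRM1 were loaded with calcium dye for 1 h at 37 C, then compound was added in agonist mode. Intracellular calcium fluorescence was followed kinetically at 1 s intervals. Fifteen concentrations were tested in three independent runs.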

[13] = cAMP Responsive Elements (CRE) small molecule agonists, cell-based qHTS assay (AID 1963590)
Method in brief: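 CRE-bla HEK 293T cells, 2,000/well in DMEM with 10% dialyzed FBS and 25 mM HEPES, pre-incubated 18 h at 37 C, then exposed to compound 3 h at 37 C. Beta-lactamase reporter read with LiveBLAzer B/G FRET substrate after 2 h at room temperature.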

[14] = cAMP Responsive Elements (CRE) small molecule antagonists, cell-based qHTS assay (AID 1963591; active = well fitted inhibition curve with a large enough effect in the signal ratio in the repeat runs, not every such curve was filed as active; the % refers to the signal ratio)
Method in brief: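 CRE-bla HEK293T cells plated 18 h, then given compound plus NKH477 at 0.25 uM final for 3 h at 37C. Beta-lactamase reporter read with LiveBLAzer B/G FRET substrate after 2 h at room temperature.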

[15] = target: Beta-2 adrenergic receptor (Homo sapiens) (UniProt P07550); assay: Adrenergic beta2 receptor (ADRB2) small molecule antagonists, cell-based qHTS assay (AID 1963592); note: series mostly up to about 92 µM; nearly all actives have a fitted effect of over 50% in size
Beta-2 adrenergic receptor (Homo sapiens), sequence (P07550 whole entry, looked up): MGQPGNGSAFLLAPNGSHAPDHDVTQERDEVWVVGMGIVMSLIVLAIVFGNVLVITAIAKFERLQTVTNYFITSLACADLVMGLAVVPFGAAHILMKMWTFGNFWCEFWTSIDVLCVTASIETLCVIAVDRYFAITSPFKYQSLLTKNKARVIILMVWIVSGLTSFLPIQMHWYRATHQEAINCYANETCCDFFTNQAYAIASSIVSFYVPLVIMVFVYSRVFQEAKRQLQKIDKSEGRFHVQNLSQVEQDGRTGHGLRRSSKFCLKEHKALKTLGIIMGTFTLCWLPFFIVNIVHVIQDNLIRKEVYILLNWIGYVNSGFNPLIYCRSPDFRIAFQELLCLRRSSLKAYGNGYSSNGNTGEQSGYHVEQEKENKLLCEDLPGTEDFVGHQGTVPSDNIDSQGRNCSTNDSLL
Method in brief: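 Cells (CHO, stable ADRB2 overexpression) incubated 18-20hr at 37C; compounds added from DMSO; agonist mix (1nM isoproterenol, 100uM IBMX, 25uM Ro-20-1724) added; 0.5hr RT; d2-cAMP and anti-cAMP-cryptate added; 1hr RT; 665/615 nm read.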

[16] = target: D(2) dopamine receptor (Homo sapiens) (UniProt P14416); assay: Dopamine D2 receptor (DRD2) small molecule agonists, cell-based qHTS assay (AID 1963594); note: nearly all actives have a fitted effect of over 35% in size
D(2) dopamine receptor (Homo sapiens), sequence (P14416 whole entry, looked up): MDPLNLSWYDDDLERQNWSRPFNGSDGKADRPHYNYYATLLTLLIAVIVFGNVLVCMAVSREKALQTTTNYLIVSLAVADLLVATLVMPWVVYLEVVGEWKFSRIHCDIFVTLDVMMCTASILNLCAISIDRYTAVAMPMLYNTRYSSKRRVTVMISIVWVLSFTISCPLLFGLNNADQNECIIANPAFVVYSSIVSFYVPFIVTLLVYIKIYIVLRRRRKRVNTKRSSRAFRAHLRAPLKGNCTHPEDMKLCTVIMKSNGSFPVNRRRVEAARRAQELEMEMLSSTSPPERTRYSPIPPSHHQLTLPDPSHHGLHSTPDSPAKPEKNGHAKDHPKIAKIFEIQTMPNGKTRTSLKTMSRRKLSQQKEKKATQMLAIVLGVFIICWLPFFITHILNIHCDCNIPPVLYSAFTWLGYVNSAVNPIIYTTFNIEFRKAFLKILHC
Method in brief: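 cAMP accumulation in DRD2-HEK293 cells measured by HTRF after 1 h detection; compounds added 10 min before NKH477 (200nM […]) forskolin-analogue stimulation, 30 min at room temperature, with Ro20-1724 present at 0.1 mM final.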

[17] = target: D(2) dopamine receptor (Homo sapiens) (UniProt P14416); assay: Dopamine D2 receptor (DRD2) small molecule antagonists, cell-based qHTS assay (AID 1963595; active = well fitted inhibition curve with a large enough effect in the signal ratio in the repeat runs, with a control signal flat; the % refers to the signal ratio; note: potency is the fitted concentration of half-maximal effect)
Method in brief: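 Readout: HTRF cAMP, cAMP-d2 competing with cellular cAMP for anti-cAMP cryptate, read after 1 h. Cells: DRD2-HEK293. Conditions: 0.1 mM Ro20-1724, 12 nM quinpirole, 200 nM NKH477, 30 min RT.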

[18] = target: 5-hydroxytryptamine receptor 2A (Homo sapiens) (UniProt P28223); assay: 5-hydroxytryptamine receptor 2A (HTR2A) small molecule agonists, cell-based qHTS assay (AID 1963587); note: nearly all actives have a fitted effect of over 30% in size; note: potency is the fitted concentration of half-maximal effect
5-hydroxytryptamine receptor 2A (Homo sapiens), sequence (P28223 whole entry, looked up): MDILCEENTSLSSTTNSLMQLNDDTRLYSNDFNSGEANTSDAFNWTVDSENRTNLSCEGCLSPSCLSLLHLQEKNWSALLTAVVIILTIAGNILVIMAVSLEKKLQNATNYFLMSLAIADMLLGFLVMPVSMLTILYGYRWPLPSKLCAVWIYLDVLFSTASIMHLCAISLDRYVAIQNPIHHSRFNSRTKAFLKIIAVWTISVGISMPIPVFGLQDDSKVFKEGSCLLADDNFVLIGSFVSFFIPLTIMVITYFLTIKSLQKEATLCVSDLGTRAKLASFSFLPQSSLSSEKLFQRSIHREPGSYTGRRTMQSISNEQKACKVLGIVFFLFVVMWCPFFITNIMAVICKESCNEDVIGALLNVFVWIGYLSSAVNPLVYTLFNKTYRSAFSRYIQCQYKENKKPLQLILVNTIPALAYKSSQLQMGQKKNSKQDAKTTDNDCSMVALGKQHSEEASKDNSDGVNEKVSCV
Method in brief: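 Kinetic calcium-flux fluorescence (2 min, 1 sec intervals) after compound addition in agonist mode. HTR2A-CHO cells were cultured 18 h, then dye-loaded 1 h at 37 C.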

[19] = target: Beta-2 adrenergic receptor (Homo sapiens) (UniProt P07550); assay: Adrenergic beta2 receptor (ADRB2) small molecule agonists, cell-based qHTS assay (AID 1963593);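 note: CHO cells stably overexpressing human ADRB2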
Method in brief: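 CHO cells stably over-expressing ADRB2 were plated overnight at 37C, then dosed with compounds plus a stimulation mix containing 100uM IBMX and 25uM Ro-20-1724 for 0.5hr at room temperature. cAMP was measured by HTRF competition, 1hr.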

[20] = target: 5-hydroxytryptamine receptor 2A (Homo sapiens) (UniProt P28223); assay: 5-hydroxytryptamine receptor 2A (HTR2A) small molecule antagonists, cell-based qHTS assay (AID 1963586); note: nearly all actives have a fitted effect of over 45% in size
Method in brief: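 Antagonist-mode intracellular calcium assay: DOI (4 nM) added after 5 min compound pre-incubation at room temperature to dye-loaded HTR2A-CHO cells. Fluorescence followed for 3 min, sampled every second.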
% is set by controls: 0 for no effect and ±100 for the full control effect.

CCCCCCCC/C=C\CCCCCCCCN
inactive: Potency [1] | Potency [2] | Potency [3] | outcome [4] | outcome [5] | Potency [6] | Potency [7] | Potency [8] | Potency [9] | Potency [10] | Potency [11] | Potency [12] | Potency [13] | Potency [14] | Potency [15] | Potency [16] | Potency [17]

CCCCCCCC[N+](CCCCCCCC)(CCCCCCCC)CCCCCCCC
inactive: Potency [2] | Potency [3] | outcome [4] | outcome [5] | Potency [6] | Potency [7] | Potency [18] | Potency [11] | Potency [12] | Potency [15] | Potency [16]
active: Potency [1] 8.62 µM | Potency [8] 18.2 µM | Potency [9] 16.2 µM | Potency [10] 4.57 µM | Potency [17] 24.3 µM

CC1(C)[C@H]2CC[C@]1(C)C(=O)C2
active: Potency [2] 68.6 µM
inactive: Potency [1] | Potency [3] | outcome [4] | outcome [5] | Potency [6] | Potency [7] | Potency [8] | Potency [9] | Potency [10] | Potency [14] | Potency [15] | Potency [19] | Potency [16] | Potency [17]

COCCc1ccccn1
inactive: Potency [1] | Potency [2] | Potency [3] | outcome [4] | outcome [5] | Potency [6] | Potency [7] | Potency [8] | Potency [9] | Potency [10] | Potency [18] | Potency [12] | Potency [13] | Potency [14] | Potency [15] | Potency [19] | Potency [17]

CCCCCCCC[P+](CCCCCCCC)(CCCCCCCC)CCCCCCCC
inactive: Potency [2] | Potency [3] | outcome [4] | outcome [5] | Potency [6] | Potency [7] | Potency [11] | Potency [12] | Potency [16]
active: Potency [1] 4.83 µM | Potency [8] 8.09 µM | Potency [9] 20.3 µM | Potency [10] 2.56 µM | Potency [18] 24.4 µM | Potency [17] 13.6 µM

CO[C@H]1C=CO[C@@]2(C)Oc3c(C)c(O)c4c(O)c(cc(O)c4c3C2=O)NC(=O)/C(C)=C\C=C/[C@H](C)[C@H](O)[C@@H](C)[C@@H](O)[C@@H](C)[C@H](OC(C)=O)[C@@H]1C
inactive: Potency [3] | outcome [4] | outcome [5] | Potency [6] | Potency [7] | Potency [8] | Potency [9] | Potency [10] | Potency [20] | Potency [18] | Potency [12] | Potency [14] | Potency [16]
active: Potency [1] 54.9 µM | Potency [2] 27.5 µM

CCCCCCCCCCCCCCCCCCOCCO
inactive: activity change, negative = cytotoxicity [1] 1.01% [at 19 µM] | activity, positive = activation [2] -0.745% [at 19 µM] | activity change [3] 0.36% [at 11.8 µM, stronger effect = higher value] | activation [4] 1.36% [at 15.8 µM] | activation [5] 0.568% [at 11.8 µM] | activation [6] 4.4% [at 13.5 µM] | activation [7] 0.0249% [at 13.6 µM] | activity change, negative = cytotoxicity [8] -1.11% [at 13.5 µM] | activity change, negative = cytotoxicity [9] 2.48% [at 13.5 µM] | activity change, negative = cytotoxicity [10] 16.5% [at 13.5 µM] | activity, negative = inhibition [20] -22.3% [at 12.7 µM] | activity, negative = inhibition [11] -0.0015% [at 12.6 µM] | activation [12] -0.156% [at 15.8 µM] | activation [13] 3.72% [at 19 µM] | activity change, negative = inhibition [14] 0.259% [at 18.9 µM] | activity change, negative = inhibition [15] -12.3% [at 19 µM] | activation [16] -2.91% [at 19 µM] | activity change, negative = inhibition [17] -0.251% [at 18.9 µM]

CN(C)CCC=C1c2ccccc2C=Cc2ccccc21
inactive: Potency [1] | Potency [2] | Potency [3] | outcome [4] | outcome [5] | Potency [6] | Potency [7] | Potency [8] | Potency [9] | Potency [10] | Potency [11] | Potency [13] | Potency [14] | Potency [16]
active: Potency [17] 33.5 µM

O[C@@H](COc1cccc2ncccc12)CN1CCN(C2c3ccccc3[C@@H]3[C@H](c4ccccc42)C3(F)F)CC1 (some centres undefined)
active: Potency [11] 3.65 µM
inactive: Potency [1] | Potency [2] | Potency [3] | outcome [4] | outcome [5] | Potency [6] | Potency [7] | Potency [8] | Potency [9] | Potency [10] | Potency [18] | Potency [12] | Potency [15] | Potency [16] | Potency [17]

C/C=C(/C(=C/C)c1ccc(OC(C)=O)cc1)c1ccc(OC(C)=O)cc1
inactive: Potency [1] | Potency [2] | Potency [3] | outcome [4] | outcome [5] | Potency [6] | Potency [7] | Potency [8] | Potency [9] | Potency [10] | Potency [18] | Potency [11] | Potency [12] | Potency [13] | Potency [15] | Potency [16] | Potency [17]

O=C(O)c1cccc(C(=O)O)n1
inactive: Potency [1] | Potency [2] | Potency [3] | outcome [4] | outcome [5] | Potency [6] | Potency [7] | Potency [8] | Potency [9] | Potency [10] | Potency [20] | Potency [11] | Potency [12] | Potency [14] | Potency [15] | Potency [17]

CCC(C)COC(=O)CC(C)C (centres undefined)
inactive: Potency [1] | Potency [2] | Potency [3] | outcome [4] | outcome [5] | Potency [6] | Potency [7] | Potency [8] | Potency [9] | Potency [10] | Potency [20] | Potency [11] | Potency [12] | Potency [16] | Potency [17]

CCC(C(=O)OCCN1CCOC(c2ccccc2)C1C)c1ccccc1 (centres undefined)
inactive: Potency [1] | Potency [2] | Potency [3] | outcome [4] | outcome [5] | Potency [6] | Potency [7] | Potency [8] | Potency [9] | Potency [10] | Potency [18] | Potency [12] | Potency [13] | Potency [14] | Potency [15] | Potency [19] | Potency [16] | Potency [17]

CCCCCCCC/C=C\CCCCCCCCOCCO
inactive: Potency [2] | Potency [3] | outcome [4] | outcome [5] | Potency [6] | Potency [7] | Potency [18] | Potency [12] | Potency [15] | Potency [16]
active: Potency [1] 22.4 µM | Potency [8] 53 µM | Potency [9] 53 µM | Potency [10] 21.1 µM

From PubChem BioAssay (Tox21)
